Reference: PubChem BioAssay (Tox21)
“And” between values parts separate entries of the source, which are not always exact repeats. Identical values can stand only once. Inconclusive results are not listed. Some structures have more than one record in an assay (separate samples or runs), and their calls can disagree. The source made the active and inactive calls. The call rests on the fitted dose curve; in most records, active means well fitted inhibition curve with a large enough effect in the repeat runs; inconclusive means weak or mixed curves; inactive means no such curve, though single readings can be large or run the other way.

The compounds below were run against Cytochrome P450 2C19 (Homo sapiens) (UniProt P33261) (assay: Cytochrome P450 Family 2 Subfamily C Member 19 (CYP2C19) small molecule antagonists: luciferase reporter qHTS assay (AID 1671197; further: nearly all actives have a fitted effect of over 65% in size)). Conditions: P450-Glo CYP2C19 enzyme, luciferin luminescence, 1 h; series mostly up to 115 µM; activity change, negative = inhibition: at the top concentration.
Description: National Center for Advancing Translational Sciences [NCATS]
U.S. Environmental Protection Agency [EPA]
National Institutes of Environmental Health Sciences [NIEHS]
National Toxicology Program [NTP]
U.S. Food and Drug Administration [FDA]
Cytochrome P450 (CYP) enzymes are membrane-bound hemeproteins that play a key role in metabolism of drugs and xenobiotics. Evaluation of the effect of chemicals on CYP isozymes is useful to minimize the adverse drug reactions and toxicities in drug development process. Tox21 chemicals were tested for their effect on CYP enzyme activities by using P450-Glo (TM) screening systems (Promega Corporation, Madison, WI). These systems provide a luminescent method containing proluciferin substrates and are converted to luciferin products by CYP isozymes. The luciferin products formed are detected with a luciferin detection reagent, and the amount of light produced is proportional to CYP activity. P450-Glo (TM) CYP2C19 screening system (Catalog. No. V9880) was used to detect the compounds that interfere in CYP2C19 activity. The positive control compound used for CYP2C19 assay is ketoconazole (Sigma-Aldrich, St. Louis, MO).
Tox21 Assay Protocol Summary:
Two ul of enzyme-substrate mix was dispensed into medium binding white/solid 1536-well plates (Greiner Bio-One North America Inc., Monroe, NC) using a BioRaptr Flying Reagent Dispenser (FRD, Beckman Coulter, Brea, CA). Compounds dissolved in DMSO and positive control (ketoconazole) were transferred to the assay plates at 23 nl using a Pintool station (Wako, San Diego, CA). The assay plates were incubated at room temperature for 10 min. Then 2 ul of NADPH regeneration solution was added to each well of the assay plates using an FRD and incubated at 37C for 1 h. The reaction was stopped by adding 4 ul of detection reagent using an FRD and after 20 min incubation at room temperature the luminescence signal was measured using a ViewLux plate reader (Perkin Elmer, Shelton, CT). Data were expressed as relative luminescence units.
On the % scale 0 is the no-effect control and ±100 the full control effect; potency means the concentration at half of the fitted maximal effect.

Cytochrome P450 2C19 (Homo sapiens), sequence (P33261 whole entry, looked up): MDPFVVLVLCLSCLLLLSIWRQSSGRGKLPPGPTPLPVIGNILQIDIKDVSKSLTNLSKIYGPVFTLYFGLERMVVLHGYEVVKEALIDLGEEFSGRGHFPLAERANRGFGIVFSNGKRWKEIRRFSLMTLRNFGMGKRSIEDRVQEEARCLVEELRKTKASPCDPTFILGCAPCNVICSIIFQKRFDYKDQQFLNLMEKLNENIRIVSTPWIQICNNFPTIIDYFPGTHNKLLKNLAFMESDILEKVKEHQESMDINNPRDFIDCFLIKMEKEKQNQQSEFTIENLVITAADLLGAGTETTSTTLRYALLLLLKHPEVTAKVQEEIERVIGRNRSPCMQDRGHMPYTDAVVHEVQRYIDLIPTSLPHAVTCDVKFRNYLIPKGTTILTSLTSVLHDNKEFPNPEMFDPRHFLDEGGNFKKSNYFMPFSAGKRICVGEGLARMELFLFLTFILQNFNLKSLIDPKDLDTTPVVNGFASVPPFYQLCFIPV

| SMILES | Potency | activity change, negative = inhibition |
| --- | --- | --- |
| CCCCCCCCCC(=O)OC | inactive |  |
| CCCCNS(=O)(=O)c1ccccc1 | 7.01 µM (active) and 17.8 µM (active) |  |
| OC1CCCCCCCCCCC1 |  | -13.8% (inactive) |
| O=CCc1ccccc1 | 19.9 µM (active) and 5.64 µM (active) |  |
| COC(=O)Nc1nc2ccc(S(=O)c3ccccc3)cc2[nH]1 (stereo not given) | 79.6 µM (active) and inactive |  |
| Nc1ncnc2nc[nH]c12 | inactive |  |
| O=C1OC2(c3cc(Br)c(O)c(Br)c3Oc3c2cc(Br)c(O)c3Br)c2c(Cl)c(Cl)c(Cl)c(Cl)c21 | 38.4 µM (active) |  |
| Cc1c(OCC(F)(F)F)ccnc1CS(=O)c1nc2ccccc2[nH]1 (stereo not given) | 5.64 µM (active) and 3.89 µM (active) |  |
| OC(CCl)CCl | inactive |  |
| CCCCOCCOCCOCCO | inactive |  |
| C[Si](C)(C)O[Si](C)(C)C |  | 15.4% (inactive) |
| CC(CCC(=O)O)(c1ccc(O)cc1)c1ccc(O)cc1 | 71.8 µM (active) and 35.6 µM (active) |  |
| COC(C)COC(C)COC(C)CO (stereo not given) |  | -4.52% (inactive) |
| CN(C)CCN(Cc1cccs1)c1ccccn1 | inactive |  |
| Nc1ccc(Cl)cc1Cl | inactive |  |
| c1cc(N(CC2CO2)CC2CO2)ccc1OCC1CO1 (stereo not given) | inactive and 79.6 µM (active) |  |
| Cc1ccc2c(n1)Oc1ccc(C(C)C(=O)OCC(=O)N(C)C)cc1C2 (stereo not given) | 17.4 µM (active) |  |
| O=S(=O)(O)c1ccc(O)cc1 | inactive |  |
| Nc1ccc(S(=O)(=O)Nc2cnc3ccccc3n2)cc1 | 39.9 µM (active) |  |
| O=C(OCc1ccccc1)c1ccccc1O | 5.6 µM (active) and 17.8 µM (active) |  |

| SMILES | Potency | activity change, negative = inhibition |
| --- | --- | --- |
| CCCCC(CC)COCC1CO1 (stereo not given) | inactive |  |
| Cc1c(C(N)=O)cc([N+](=O)[O-])cc1[N+](=O)[O-] | inactive |  |
| O=CCCCC=O | inactive |  |
| CC(C)Oc1ccc2c(=O)c(-c3ccccc3)coc2c1 |  | 20.5% [at 52.9 µM] (inactive) |
| O=C(COc1ccc(Cl)cc1)N1CCN(Cc2ccc3c(c2)OCO3)CC1 | 17.8 µM (active) and 17.4 µM (active) |  |
| CCOCCOCCO | 36.6 µM (active) and inactive |  |
| CCCCOCCOCCO | inactive |  |
| CC(C)OC(=O)C(C)(C)Oc1ccc(C(=O)c2ccc(Cl)cc2)cc1 | 8.94 µM (active) and 5.49 µM (active) |  |
| CN1C(C(=O)Nc2ccccn2)=C(O)c2ccccc2S1(=O)=O | inactive |  |
| COc1c(Cl)c(Cl)c(Cl)c(Cl)c1Cl | inactive |  |
| C=C(C)C(=O)OCCOC(=O)C(=C)C |  | -3.82% (inactive) |
| O=C(Nc1ccc([N+](=O)[O-])cc1Cl)c1cc(Cl)ccc1O |  | -2.19% [at 23.6 µM] (inactive) |
| O=C(/C=C/c1ccccc1)OCc1ccccc1 | 17.8 µM (active) and 9.77 µM (active) |  |
| CCCCC/C=C/C=C/C=O | 31.4 µM (active) and 39.9 µM (active) |  |
| COC(=O)CCC(=O)OC |  | -9.6% (inactive) |
| CCCCC(CC)COP(=O)(OCC(CC)CCCC)OCC(CC)CCCC (stereo not given) | inactive and 71 µM (active) |  |
| CCCc1c(OCCCCc2nn[nH]n2)ccc(C(C)=O)c1O | 159 nM (active) and 174 nM (active) |  |
| CCC(C)c1ccccc1O (stereo not given) | inactive |  |
| c1ccc2cc(Nc3ccc(Nc4ccc5ccccc5c4)cc3)ccc2c1 |  | -8.04% (inactive) |
| CC(=O)C1(C)CC2=C(CCCC2(C)C)CC1C (stereo not given) | inactive |  |
